40 compounds from PubChem BioAssay (NCI) can be followed below.

The structures appear in SMILES notation. This is part of a sample that, as a whole, favours compounds with a hit. Of some 79,000 tested, about 15% had one in any assay. Calls of active or inactive are those of the source. Cut-off read from the data, not from the text of the source: active = growth inhibition above about 70%; inactive = the rest.

This test can be described thus: NCI Yeast Anticancer Drug Screen. Data for the mlh1 rad18 strain (AID 175). The note with it: S. cerevisiae mlh1 rad18 strain growth inhibition; at 50.0 µM; active compounds read high. The gist of the method:
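Vehicle-treated cultures served as the reference for growth inhibition in a yeast strain carrying DNA damage repair alterations exposed to each compound.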
Turning to `O=C(O)C(C1=CCCCC1)C1(O)CCCCC1` (stereo not given), the growth inhibition is 12.7% (inactive).
Turning to `CCc1c(C)[nH]c(C2=NCCC2)c1C`, the growth inhibition is -25.1% (inactive).
On to `CC1C(O)C(c2ccccc2)(c2ccccc2)C(C)CN1C` (stereo not given), for which the growth inhibition was 3.45% (inactive).
Regarding `CN(C)Cc1ccccc1COC(=O)c1ccccc1`, the growth inhibition is 17.5% (inactive).
Then `CCC(=N)C(c1ccccc1)(c1ccccc1)C(C)CN(C)C` (stereo not given), with 13.7% (inactive); and `CC(=O)OC1/C=C(\C)C(OC(C)=O)C/C=C(/C)CCC2C(/C=C/C1=O)C2(C)C` (stereo not given), with 74% (active); and `COc1cc(COC(=O)Nc2ccccc2F)cc(OC)c1OC`, with -10% (inactive).
As to `Cc1ccc(S(=O)(=O)c2ccc(O)c(C)c2)c(O)c1` (tested in a mixture with another compound), the growth inhibition is 50.2% (inactive).
Then `Nc1nc(N)c2ccccc2n1`, with -1.7% (inactive); and `COCCOC(=O)c1ccccc1Cl`, with 22.4% (inactive).
In the case of `COC(=O)/C=C/c1cc(OC)c2c(c1)C(C(=O)OC)C(c1ccc(O)c(OC)c1)O2` (stereo not given), the growth inhibition is -8.95% (inactive).
In the case of `O=c1[nH]c2ccccc2nc1/C=C/n1c(=S)[nH]c2ccccc21`, the growth inhibition was -20.7% (inactive).
As for `COC1(OC)C=NNc2nccn21`, the growth inhibition was -5.3% (inactive).
On to `CC(C)Nc1nc(N)nc2nc(-c3ccc(Cl)cc3)c(-c3ccc(Cl)cc3)nc12`, for which the growth inhibition is 8% (inactive).
Turning to `CCOC(=O)/C(=C/c1ccc(C(=O)OC)cc1)N(CC)CC`, the growth inhibition is -25.8% (inactive).
Regarding `C=C(CN(C)C)C1(c2ccccc2)CC2(CCCC2)C(=O)O1` (stereo not given), the growth inhibition was 25.5% (inactive).
On to `CC(C)CCOC(=O)CC(CC(=O)OCCC(C)C)C(=O)OCCC(C)C`, for which the growth inhibition was 8.15% (inactive).
For the compound `CNCCC1CCCCCC1`, the growth inhibition was -2.8% (inactive).
`CCCCC1(O)CC2CC1C(C)C2(C)C` (stereo not given): the growth inhibition was 2.5% (inactive).
For `O=C1C=C(Nc2ccc3ccccc3c2[N+](=O)[O-])c2ccccc2C1=O`, the growth inhibition is 7.1% (inactive).
Consider `CCN(CC)C(=O)c1ccc(C(C)C)cc1`, for which the growth inhibition was 25.8% (inactive).
On to `CCCCCCCCCCCCSC(=O)CCC(=O)O`, for which the growth inhibition was 10.1% (inactive).
With `O=C(O)C(=O)NCc1cnccn1`, the growth inhibition was -19.1% (inactive).
Take `NC(CCC1CCCCC1)C(=O)O` (stereo not given): the growth inhibition was 3.7% (inactive).
`N=c1nc2n(cc1F)C1OC(CO)C(O)C1O2` (stereo not given): the growth inhibition is -8% (inactive).
Then `CCCCNCCOC(=O)c1ccc(N)cc1`, with 12.1% (inactive).
Next, `NC(N)=NC(N)=Nc1c(F)c(F)c(F)c(F)c1F`: -20.6% (inactive).
For the compound `CCO/C=C1\SC(=S)N(CCc2ccc(OC)c(OC)c2)C1=O`, the growth inhibition is -10.5% (inactive).
For the compound `CCN1C(=O)N(C)C(O)c2c1nc1ccccn1c2=O` (stereo not given), the growth inhibition was -19.6% (inactive).
As to `CCOC(=O)COS(=O)(=O)C(F)(F)F`, the growth inhibition is -10.7% (inactive).
For `CCN(CC)C(=O)c1c2nc3c(C(=O)N(CC)CC)ccc(C)c3oc-2c(C)c(=O)c1N`, the growth inhibition is 20.2% (inactive).
As for `CCCCCCCCCCCCCCCCN(C)C(=S)c1ccc(OC)cc1`, the growth inhibition was -8.4% (inactive).
Consider `O=C(c1ccccc1)c1ccc2cccc3c2c1CC3`, for which the growth inhibition was 34.4% (inactive).
In the case of `S=c1nc[nH]c2c1ncn2C1CCCC1`, the growth inhibition was -3.1% (inactive).
Then `CN1CCN(Cc2cc(C(C)(C)C)cc(-c3ccccc3)c2O)CC1`, with 25.6% (inactive); and `CC(=O)OC1OC(COC(=O)c2ccccc2)C(OC(=O)c2ccccc2)C1OC(=O)c1ccccc1` (stereo not given), with 2.95% (inactive).
Turning to `CCCC(CCC)C(=O)O`, the growth inhibition was -1.05% (inactive).
In the case of `O=C(O)CCC1CC1C(=O)c1ccccc1` (stereo not given), the growth inhibition is 17.9% (inactive).
As for `O=C1CCCCCCCS(=O)(=O)C1`, the growth inhibition was -0.2% (inactive).
Consider `CN(C)CC1CCC/C(=C\c2ccc(N(C)C)cc2)C1=O` (stereo not given), for which the growth inhibition was -34.3% (inactive).
